Sampled rows, rich in hits. Any-hit rate of the full collection: about 32%.
CYP2C9 inh – inhibitors of human CYP2C9 | P11712 | CYP2C9 Supersomes, luciferin-H conversion, luminescence | inhibition, % at 5 µM | hit rate 20% among 96,000 | AID 777;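 active means blocking of liver enzyme CYP2C9 beyond about 50% at 5 µM, limit read from the data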
CYP2C19 inhib – inhibitors of human CYP2C19. inhibition, % at 5 µM. hit rate 21% among 96,000. P33261. CYP2C19 Supersomes, luciferin-H EGE luminescence, 30 min;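 active means CYP2C19 inhibition above a set limit at 5 µM in the primary screen, cut at about 50% in these data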;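 further: plate controls were negative control wells for no effect and 2.5 mM tranylcypromine positive control for full effect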
Target sequence (P33261 whole entry, looked up): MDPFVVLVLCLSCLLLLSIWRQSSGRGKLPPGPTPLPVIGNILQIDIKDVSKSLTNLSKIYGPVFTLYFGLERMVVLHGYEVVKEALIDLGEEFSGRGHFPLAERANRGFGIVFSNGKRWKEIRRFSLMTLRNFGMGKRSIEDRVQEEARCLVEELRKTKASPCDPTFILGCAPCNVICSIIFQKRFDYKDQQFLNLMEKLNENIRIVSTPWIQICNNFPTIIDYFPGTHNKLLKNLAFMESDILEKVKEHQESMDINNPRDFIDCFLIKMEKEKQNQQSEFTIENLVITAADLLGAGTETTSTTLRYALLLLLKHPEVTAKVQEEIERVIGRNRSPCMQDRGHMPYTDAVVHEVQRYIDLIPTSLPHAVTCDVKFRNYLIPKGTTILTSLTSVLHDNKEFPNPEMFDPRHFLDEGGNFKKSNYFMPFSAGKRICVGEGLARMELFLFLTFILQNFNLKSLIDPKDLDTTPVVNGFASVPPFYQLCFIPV
PostGolgi ctrl – growth of the yeast control strain, post-Golgi counter-screen. efflux-deficient yeast background strain, growth absorbance A615, 16 h. inhibition, % at 10 µM. hit rate 5% among 98,000
PostGolgi yeast – growth inhibition of a yeast mutant, post-Golgi transport screen. hit rate 0.9% among 98,000. inhibition, % at 10 µM. post-Golgi transport phenotypic cell assay;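 further: yeast cells grown in 1536-well plates; yeast grown about 18 h at 30C before absorbance read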
CYP2C19 act – activators of human cytochrome P450 2C19 | recombinant CYP2C19, luciferin-H EGE luminescence; active compounds read high; 0 = fully inhibited enzyme, 1 = untreated enzyme | activation factor at 5 µM | 96,000 tested, under 10 active | AID 1025;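 active means activation factor of at least 2 at 5 µM in the primary screen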;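 further: 0 = wells with 2.5 mM tranylcypromine and 1 = vehicle-only wells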
CYP2C9 activ – increases human cytochrome P450 2C9 activity | P11712 | hit rate 1.4% among 96,000 | activation factor at 5 µM | recombinant CYP2C9, luciferin-H conversion, luminescence; active compounds read high; factor 1 = untreated enzyme, 0 = blocked;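 active means activation factor of 2 or more for CYP2C9 at a 5 µM dose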;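 further: 0 = sulfaphenazole-blocked wells and 1 = vehicle-only wells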
The depositor's hits bear a star; . = no result shown. Unless noted, no stated cut-off is given here; in the data, active means inhibition above about 30%; inactive means the rest.

SMILES | CYP2C9 inh | CYP2C19 inhib | PostGolgi ctrl | PostGolgi yeast | CYP2C19 act | CYP2C9 activ
CCOC(=O)C1CCN(S(=O)(=O)c2c(C)[nH]c(=O)[nH]c2=O)CC1 | -14.3 | 25.6 | -8.5 | 0.9 | 0.7 | 1.1
CCOc1c(CNCCN2CCOCC2)cccc1OC | -7.4 | 21.3 | -0.1 | 4.8 | 0.8 | 1.1
CC1(C)CC(=O)C(/C=N/n2cnc3ccccc3c2=O)=C(O)C1 | -1.0 | -4.8 | 10.4 | -1.3 | 1 | 1
O=C(Nc1ccncc1)C1CC1c1ccccc1 (stereo unspecified) | 84.4* | 96.6* | 0.5 | -4.6 | 0 | 0.2
CCn1cc(/C=N/N=C2\CCC3C4CCc5cc(O)ccc5C4CC[C@]23C)c(C)n1 (stereo partly specified) | 67.5* | 38.1 | -2.3 | 1.1 | 0.6 | 0.3
Cc1ccc(CSCC(=O)Nc2ccc3c(c2)OCO3)cc1 | 32.5 | 59.4* | 2.4 | 14.9 | 0.4 | 0.7
CC(=C/c1ccco1)/C=N/N1CCN(c2ccccc2)CC1 | 18.4 | 55.2* | 1.6 | 8.6 | 0.4 | 0.8
COc1ccc(OC)c(C(=O)CSc2nnnn2C)c1 | 3.9 | 28.4 | -5.6 | -4.7 | 0.7 | 1
Cc1nc(-c2cccc(S(=O)(=O)N3CC(C)CC(C)C3)c2)cs1 (stereo unspecified) | -7.5 | -7.7 | 17.1 | -0.2 | 1.1 | 1.1
CN(c1ncc(C(F)(F)F)cc1Cl)n1cc(C(N)=O)c2ccccc2c1=O | 83.4* | 57.3* | -5.0 | -4.5 | 0.4 | 0.2
COc1cccc(CNS(=O)(=O)c2cc(Br)cc3c2N(C(C)=O)C(C)C3)c1 (stereo unspecified) | -109.8 | 74.3* | 8.6 | 16.1 | 0.3 | 2.1*
COc1ccc(-c2c(S(=O)(=O)c3ccccc3)cnn2-c2ccccc2)cc1 | 50.8* | 97.3* | 23.0 | -4.8 | 0 | 0.5
C=CCN1CC(c2nc3ccccc3n2Cc2ccccc2)CC1=O (stereo unspecified) | 1.9 | 3.8 | -0.9 | 6.3 | 1 | 1
Cc1ccc(S(=O)(=O)NCC(=O)N2CCC(C)CC2)cc1 | -3.1 | 72.2* | 10.7 | -0.4 | 0.3 | 1
CCCCCCCC1(C)NC(=O)N(c2ccccc2)N1 (stereo unspecified) | 24.2 | 56.8* | 0.3 | 13.2 | 0.4 | 0.8
CCC1CCCCN1Cc1nc2c(c(=O)n(C)c(=O)n2C)n1Cc1cccc2ccccc12 (stereo unspecified) | 40.3 | 9.7 | . | . | 0.9 | 0.6
O=c1[nH]c2cc(Cl)ccc2n1-c1ccccc1 | 13.6 | 50.1* | 24.2 | -6.4 | 0.5 | 0.9
COc1ccc(-c2nc(CSCC(=O)N3CCN(C(=O)c4ccco4)CC3)c(C)o2)cc1OC | 39.4 | 39.7 | -3.6 | -6.7 | 0.6 | 0.6
CCNC(=O)Nn1c(-c2ccccc2)nc2ccccc2c1=O | -7.2 | -14.4 | -16.5 | -2.6 | 1.1 | 1.1
Cc1cc2c(C)c(C)c(=O)[nH]c2cc1N | 0.4 | 5.1 | 0.4 | 6.1 | 0.9 | 1
O=C(Nc1cc(C(F)(F)F)ccc1N1CCOCC1)c1ccc(F)cc1 | 8.3 | 76.6* | 4.3 | 2.6 | 0.2 | 0.9
Cc1cccc(NC(=O)c2c(O)c3cccc4c3n(c2=O)CCC4)n1 | 4.0 | -5.9 | -1.3 | 2.5 | 1.1 | 1
COc1ccc(-n2nnnc2SCC(=O)c2cc3ccccc3o2)cc1 | 76.3* | 90.8* | 35.1* | 0.9 | 0.1 | 0.2
CC1(C(=O)Nc2nccs2)Cc2ccccc2C(=O)O1 (stereo unspecified) | -0.6 | -2.3 | -15.1 | -0.5 | 1 | 1
CCOC(=O)CNC(=O)CSc1nc2sc(C)c(C)c2c(=O)n1C | 50.4* | 70.5* | -4.0 | 15.4 | 0.3 | 0.5
SMILES | CYP2C9 inh | CYP2C19 inhib | PostGolgi ctrl | PostGolgi yeast | CYP2C19 act | CYP2C9 activ
COC(=O)Cc1ccc(NC(=O)c2ccc(Br)o2)cc1 | 36.0 | 39.9 | 7.5 | -4.0 | 0.6 | 0.6
Cc1cccc(C)c1NC(=O)c1ccc(-n2cncn2)nc1 | 65.8* | 93.1* | 7.3 | 19.5 | 0.1 | 0.3
COc1ccc(/C=C/C(=O)NC(=S)NCCc2ccc(OC)c(OC)c2)cc1 | 29.6 | 45.4 | -12.5 | -3.5 | 0.5 | 0.7
O=C(/C(=C/c1ccc(Cl)cc1)c1nc2ccccc2[nH]1)c1ccccc1 | 14.9 | 11.3 | 102.4* | 61.7* | 0.9 | 0.9
Cc1ccccc1N/C=C/C(=C(C#N)C#N)N(C)C | 34.1 | 42.3 | 12.6 | -4.3 | 0.6 | 0.7
CC1=NC(C)Cc2ccccc21 (stereo unspecified) | -1.5 | -10.4 | -8.2 | -2.9 | 1.1 | 1
CCCOc1ccccc1NC(=O)c1ccc(N)cc1 | -167.7 | 38.9 | 6.8 | -4.3 | 0.6 | 2.7*
c1ccc(CN(Cc2cccs2)C(c2cccs2)c2nnnn2C2CCCC2)cc1 (stereo unspecified) | 41.2 | 32.5 | 10.4 | 1.3 | 0.7 | 0.6

Assay outcomes (PubChem)
